High-throughput results: PubChem, Sanford-Burnham Center for Chemical Genomics
APOBEC3A inh = inhibitors of human APOBEC3A DNA deaminase; P31941; recombinant A3A, FAM/TAMRA ssDNA deamination fluorescence; inhibition, % at 20 µM; 330,000 compounds, 0.41% hits; AID 493011;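 active = at least 40% inhibition at 20 µM here, with at most 30% in a related deaminase screen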
Target sequence (P31941 whole entry, looked up): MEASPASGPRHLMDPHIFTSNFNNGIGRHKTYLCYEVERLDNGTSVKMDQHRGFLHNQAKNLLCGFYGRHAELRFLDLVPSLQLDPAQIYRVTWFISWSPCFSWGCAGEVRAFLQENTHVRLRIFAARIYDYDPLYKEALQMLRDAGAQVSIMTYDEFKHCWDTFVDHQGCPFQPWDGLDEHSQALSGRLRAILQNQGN
Cardio protect = modulators protecting cardiomyocytes from myocardial damage | H9c2 cardiomyocytes, H2O2 injury protection, ATPLite, 2 h | protection from H2O2 cell death, % at 20 µM | AID 588492 | 360,000 compounds, 0.63% hits;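 active = compounds giving at least 50% protection of heart cells from peroxide-induced death in the single-dose screen, raw or plate-pattern-corrected value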
NadD inh = NadD (S. aureus) enzyme inhibition; 360,000 compounds, 0.78% hits; AID 602399; inhibition, % at 20 µM; purified NadD enzyme, colorimetric absorbance read-out; in the data active = inhibition above about 26%
TAG inh = triacylglycerol accumulation inhibition | 230,000 compounds, 0.66% hits | inhibition, % at 12.5 µM | H9c2 cells, Nile Red lipid (TAG) fluorescence; cells loaded with 200 µM oleic acid | AID 651582;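 active = pattern-corrected inhibition of lipid staining of at least 50% with the nuclear-stain viability signal not falling by more than 50%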
PfG6PD inh = PfG6PD (Plasmodium falciparum) enzyme inhibition; PfGluPho enzyme, NADPH resazurin-diaphorase fluorescence; inhibition, % at 20 µM; 350,000 compounds, 0.78% hits; AID 504690;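 active = inhibition reaching at least a set limit at 20 µM in the primary screen, cut at about 59% in these data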
APOBEC3G inh = APOBEC3G (human) deaminase inhibition; Q9HC16; recombinant A3G, ssDNA deamination FAM/TAMRA fluorescence; inhibition, % at 20 µM; 330,000 compounds, 0.28% hits; AID 493012;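 active = inhibition of at least 40% at 20 µM, with no more than 30% in the related APOBEC3A deaminase screen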
Target sequence (Q9HC16 whole entry, looked up): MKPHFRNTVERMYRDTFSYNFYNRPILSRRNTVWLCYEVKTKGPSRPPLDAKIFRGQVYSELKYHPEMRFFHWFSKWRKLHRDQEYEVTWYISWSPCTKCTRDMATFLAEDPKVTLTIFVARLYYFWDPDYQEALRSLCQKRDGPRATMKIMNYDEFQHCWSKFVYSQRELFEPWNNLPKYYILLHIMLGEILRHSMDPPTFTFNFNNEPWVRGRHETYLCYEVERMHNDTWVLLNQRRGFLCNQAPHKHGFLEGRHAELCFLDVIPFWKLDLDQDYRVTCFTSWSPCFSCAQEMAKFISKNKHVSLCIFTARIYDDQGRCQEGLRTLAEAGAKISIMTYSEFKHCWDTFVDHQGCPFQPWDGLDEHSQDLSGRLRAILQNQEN
Large screens that a line does not name were inactive. Hits are enriched below; roughly 2.9% of the tested compounds scored in any of these assays.

Cc1ccccc1N1CCN(C2=NC(=O)/C(=C/c3cn[nH]c3-c3ccccc3)S2)CC1	NadD inh 40.5 (no result: TAG inh)
CCOC(=O)c1c(NC(C)=O)sc2c(OCCN(CC)CC)c(Br)ccc12	none
Cc1ccc(N2C(=O)CSCC2=O)cc1	none (no result: TAG inh)
CC(=O)OCCN1C(=O)c2cccc3cc([N+](=O)[O-])cc(c23)C1=O	none (no result: Cardio protect, NadD inh, TAG inh, PfG6PD inh)
Cc1ccc2cc(C(c3nnnn3C3CCCC3)N(Cc3ccco3)Cc3cccs3)c(=O)[nH]c2c1 (stereo not drawn)	NadD inh 39.4 (no result: TAG inh)
CC(O)CNc1ncnc2nc[nH]c12 (stereo not drawn)	none
CC(=O)c1cccc(NC(=O)CN(C)Cc2ccc(OC(F)F)cc2)c1	none
Cc1ccc(NC(=O)c2cc(=O)c3ccccc3o2)cc1S(=O)(=O)N1CCOCC1	Cardio protect 60.5
Nc1ccccc1C(=O)/C=C/c1ccc2c(c1)OCO2	none
Cc1cc(C(=O)N/N=C/c2cc(Br)ccc2OC(=O)c2ccccc2)n[nH]1	Cardio protect 56
Cc1cccc(N=C2NC(=O)/C(=C/C=C/c3ccco3)S2)c1	NadD inh 32 (no result: APOBEC3A inh, TAG inh, APOBEC3G inh)
CC(=O)NC(NC(=S)N1CCCCCC1)C(Cl)(Cl)Cl (stereo not drawn)	none
O=C(CNC(=O)c1cccc(F)c1)N/N=C/c1cc(Br)ccc1OC(=O)/C=C/c1ccco1	Cardio protect 56.6 (no result: APOBEC3A inh, APOBEC3G inh)
O=C(COC(=O)Cc1n[nH]c(=O)c2ccccc12)Nc1ncc(Cl)cc1Cl	Cardio protect 66.8
Cc1ccc(C(C)NC(=O)c2cc3cc(Br)ccc3oc2=N)cc1 (stereo not drawn)	none
O=C(CN1C(=O)C2CC=CCC2C1=O)Nc1nc(-c2ccc(F)c(F)c2)cs1 (stereo not drawn)	Cardio protect 82.1
CC(=O)c1cccc(NC(=O)C(C)OC(=O)Cc2n[nH]c(=O)c3ccccc23)c1 (stereo not drawn)	Cardio protect 76.6
O=C(c1nc2ccc(Cl)cn2c1CN1CCC[C@H]1CO)N1CCc2ccccc2C1	none (no result: APOBEC3A inh, APOBEC3G inh)
Cc1ccc(N2CC(C(=O)Nc3ccccc3OC(F)F)CC2=O)cc1 (stereo not drawn)	none
CC(=O)N[C@@H](Cc1c[nH]c2ccccc12)C(=O)NCCc1ccc(S(N)(=O)=O)cc1	none (no result: TAG inh)
Cc1ccc(CNC(=O)CCCC(=O)Nc2cc(C)on2)cc1	none
O=[N+]([O-])c1ccc2c(c1N1CCCCC1)=NC1(CCCCC1)[N+]=2[O-]	none
CCOC(=O)N1CCN(C(=O)CNC(=O)c2ccc(Br)o2)CC1	none
Cc1nc2ccccc2c(=O)n1/N=C/c1ccc2ccccc2c1O	Cardio protect 57.0
CCC(=O)Nc1nnc(SCc2ccc(F)cc2)s1	none
NC(=S)NN=Cc1nccc2c(C(F)(F)C(F)(F)C(F)(F)F)cccc12	TAG inh 73.6 (no result: APOBEC3A inh, APOBEC3G inh)
Cc1cccc(N=Cc2cc(Br)cc(Cl)c2O)c1	Cardio protect 53.7 (no result: TAG inh)
CCC1(C)Cc2c(sc3nc(NN)n(C)c(=O)c23)CO1 (stereo not drawn)	Cardio protect 51.3
Cc1ccc(-c2c(C(=O)N/N=C/c3ccoc3)nnn2-c2nonc2N)cc1	none (no result: TAG inh)
NC(=O)N/N=C/c1cn(CC(=O)Nc2ccc(F)cc2)c2ccccc12	none
C[C@@H]1CN([C@H](C)CO)S(=O)(=O)c2ccc(C#Cc3ccccc3F)cc2O[C@H]1CN(C)C(=O)c1ccc2c(c1)OCO2	Cardio protect 105.7 (no result: APOBEC3A inh, APOBEC3G inh)
O=C(Nc1ccccc1)C1CC(=O)N(Cc2ccccc2)C1 (stereo not drawn)	none
CN[C@H]1C[C@H]2c3[nH]c4ccccc4c3CCN2C(=O)[C@H]1[C@H](C)O	none (no result: APOBEC3A inh, APOBEC3G inh)
COc1ccc(OC)c(/C=N/NC(=O)c2cc3c(OC)c(OC)ccc3[nH]2)c1	Cardio protect 90 (no result: TAG inh)
CCOC(=O)c1cnc(Nc2nc3ccccc3o2)nc1CN1CCN(C)CC1	Cardio protect 59.9 (no result: APOBEC3A inh, APOBEC3G inh)
COc1ccc(NC(=O)CN(C)C(=O)c2ccccc2Sc2ncnc3sc(C)c(C)c23)cc1	none
COCC(C)NC(=O)CSc1nc2ccccc2c(=O)n1CCc1ccc(S(N)(=O)=O)cc1 (stereo not drawn)	none
COc1cc2c(cc1OC)-c1n[nH]c(=S)n1C(C)(C)C2	APOBEC3G inh 48.1
Cc1cc(C)c2c(N)c3ccccc3nc2n1	TAG inh 54.9
CCCCOc1ccc2c(c1)/C(=C(\C(Cl)=C(Cl)Cl)[N+](=O)[O-])N2	none
O=C(N/N=C/c1ccc(OC(=O)c2ccccc2Cl)cc1)c1cc(O)cc(O)c1	Cardio protect 54
COc1ccc2c(c1OC)c(=O)n1c3ccc(OC(C)C(=O)NCCN4CCOCC4)cc3c3ccnc2c31 (stereo not drawn)	Cardio protect 52.8 (no result: TAG inh)
Cc1cc(Cl)cc(Cl)c1OCCN1CCCC1	none
CCN(C(=O)CN1CCC(C(=O)OC)CC1)c1c(N)n(Cc2ccccc2)c(=O)[nH]c1=O	none
CCCOc1ccc2[nH]c(C(=O)N/N=C/c3cc(OC)c(OC)c(OC)c3)cc2c1	Cardio protect 59 (no result: TAG inh)
Cc1ccc(C)c(S(=O)(=O)N2CCN(C(=O)CCc3c[nH]c4ccccc34)CC2)c1	none
Cc1cc(=O)[nH]c(N2CCOCC2)n1	none (no result: TAG inh)
O=C(N/N=C/c1cc(Cl)cc([N+](=O)[O-])c1O)c1cc(-c2ccccn2)nc2ccccc12	NadD inh 31.7
COc1ccc(-c2nnc3sc(-c4ccco4)nn23)cc1OC	Cardio protect 58
O=C(c1ccccc1)c1ccc2nc(N3CCN(C(=O)c4ccco4)CC3)c3nncn3c2c1	Cardio protect 83.6
COc1cc(/C=C/c2nc(-c3ccccc3O)n[nH]2)cc(OC)c1OC	Cardio protect 65.6
CCCCn1c(=NC(=O)c2cccnc2)c(C(=O)OCC)cc2c(=O)n3ccccc3nc21	none (no result: APOBEC3A inh, APOBEC3G inh)
CCN(CC(=O)NC1CCS(=O)(=O)C1)S(=O)(=O)c1c(C)c(C)cc(C)c1C (stereo not drawn)	none
CC(C)(O)CN(C(=O)c1ccc([N+](=O)[O-])cc1)C1CCCC1	none (no result: APOBEC3A inh, APOBEC3G inh)
CCC1(C)NC(=O)N(CC(=O)c2cc(C)n(C3CC3)c2C)C1=O (stereo not drawn)	none
Oc1ccc(N=Nc2ccc3c(c2)OCCO3)c2cccnc12	TAG inh 91.1
COc1ccc(NC(=O)COC(=O)C2COc3ccccc3O2)cc1OC (stereo not drawn)	none (no result: APOBEC3A inh, APOBEC3G inh)
CCC(=O)Nc1nc2ccccc2n1Cc1ccc(Cl)cc1	none
CCNC(=O)C1CCCN(c2nc(C)cc(C)n2)C1 (stereo not drawn)	none
COC(=O)c1ccccc1NC(=S)NC(=O)COc1ccccc1	none
Cc1ccccc1C1c2[nH]c3ccccc3c2C[C@H]2C(=O)N(c3ccccc3C(=O)NCCCN3CCOCC3)C(=O)N12 (stereo partly drawn)	Cardio protect 55 (no result: TAG inh)
COc1cc(N)ccc1Nc1c2ccccc2nc2ccccc12	NadD inh 35 (no result: APOBEC3A inh, TAG inh, PfG6PD inh, APOBEC3G inh)
Clc1ccccc1-c1nn2c(COc3ccccc3)nnc2s1	none (no result: TAG inh)
O=Nc1ccc(O)c2ncccc12	TAG inh 67.2
Cc1ccc(NC(=O)CC2S/C(=N/N=C/c3ccco3)NC2=O)cc1Cl (stereo not drawn)	none (no result: TAG inh)
